From PubChem BioAssay
The source made the active and inactive calls.

Key:
[1] = system: Plasmodium falciparum Sir2 (PF13_0152, Sir2A); experiment: pfSir2 binders on small-molecule microarrays, primary screen, biochemical, small-molecule microarray, 635 nm fluorescence (AID 1098); details: small-molecule microarray binding, fluorescence 635 nm; higher = more signal;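 note: score merges spot fluorescence intensity with its signal-to-noise ratio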
[2] = small-molecule microarray binders of probe aDKK1, primary screen, biochemical, biotinylated probe, 635/667 nm fluorescence (AID 1099); details: higher = more signal;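 note: score merges 667nm spot fluorescence with signal to noise across triplicate slides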
[3] = small-molecule microarray binders of probe aCHRDL2, primary screen, biochemical, biotinylated probe, 635/667 nm fluorescence (AID 1100); details: higher = more signal
[4] = splicing luciferase reporter signal modulators, primary screen, spliceosome inhibition project, cell-based, HEK293, splice +/- reporter (AID 1101); details: luminescence, 24 h, higher = more signal, called active from +8 up or from −8 down;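 note: HEK293 cells carrying a splicing-competent luciferase reporter gene; test concentration not given here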
[5] = target: Fibroblast growth factor 10 (Homo sapiens) (UniProt O15520); experiment: FGF10 binders on small-molecule microarrays, primary screen, biochemical, small-molecule microarray, 635 nm fluorescence (AID 1102); details: FGF10 binding, fluorescence 635 nm, higher = more signal
[6] = system: glycogen synthase kinase-3 (GSK3A per assay name; protocol says GSK3B); experiment: GSK3 binders on small-molecule microarrays, primary screen, biochemical, small-molecule microarray, 635 nm fluorescence, GSK3A (AID 1103); details: small-molecule microarray binding, fluorescence 635 nm; higher = more signal; note: the record names both GSK3A and GSK3B
[7] = target: Epidermal growth factor receptor (Homo sapiens) (UniProt P00533); experiment: EGFR binders on small-molecule microarrays, primary screen, biochemical, small-molecule microarray, 635 nm fluorescence (AID 1104); details: EGFR binding, higher = more signal;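 note: score merges 667 nm emission intensity with spot signal to noise over triplicate slides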
[8] = target: Follistatin-related protein 3 (Homo sapiens) (UniProt O95633); experiment: FSTL3 binders on small-molecule microarrays, primary screen, biochemical, small-molecule microarray, 635 nm fluorescence (AID 1105); details: FSTL3 binding, higher = more signal;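 note: score merges emission near 667 nm and signal to noise per printed spot across three slides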
[9] = target: Dickkopf-related protein 1 (Homo sapiens) (UniProt O94907); experiment: DKK1 binders on small-molecule microarrays, primary screen, biochemical, small-molecule microarray, 635 nm fluorescence scan (AID 1106); details: DKK1 binding, higher = more signal;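 note: score merges emission near 667 nm with signal to noise over three replicate slides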
[10] = system: Inhibin beta A chain (activin A); experiment: INHBA (activin A) binders on microarrays, primary screen, biochemical, small-molecule microarray, 635 nm fluorescence scan (AID 1107); details: small-molecule microarray binding, higher = more signal;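 note: mouse activin A protein probed at 4.33 µg/mL on printed slides; score merges bound-protein fluorescence near 667 nm with spot signal-to-noise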
[11] = system: Human papillomavirus type 1a protein E7 (residues 44-93); experiment: HPV1a E7 fragment binders on microarrays, primary screen, biochemical, small-molecule microarray, residues 44-93, 635 nm fluorescence (AID 1108); details: small-molecule microarray binding, fluorescence 635 nm; higher = more signal;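 note: E7 fragment applied at 1 µg/mL in TBST for 1 h at 4 C; score combines spot fluorescence with its signal to noise ratio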
[12] = modulators of HCV replicon luciferase signal, primary screen, HCV replication inhibitor project, Huh7 cells, luciferase reporter (AID 1109); details: 48 h, higher = more signal;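 note: huh7 hepatoma cells harbouring a luciferase neomycin HCV replicon reporter; luciferase luminescence as measure of HCV replicon replication; test concentration not given here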
[13] = target: Left-right determination factor 2 (Homo sapiens) (UniProt O00292); experiment: LEFTY2 binders on small-molecule microarrays, primary screen, biochemical, small-molecule microarray, 635 nm fluorescence scan (AID 1110); details: LEFTY2 binding, higher = more signal
[14] = target: Calmodulin-1 (Homo sapiens) (UniProt P0DP23); experiment: CALM1 binders on microarrays, EGTA buffer, profiling panel, biochemical, small-molecule microarray, Cy5-labelled CALM1 (AID 1111); details: Cy5-CALM1 binding fluorescence, higher = more signal;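 note: labelled calmodulin applied in Tris saline Tween buffer holding calcium plus EGTA and DTT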
[15] = target: Calmodulin-1 (Homo sapiens) (UniProt P0DP23); experiment: calcium-bound CALM1 binders on microarrays, profiling panel, artefact control for SMM control-protein annotation, biochemical, small-molecule microarray, Cy5-labelled CALM1, plus calcium (AID 1112); details: Cy5-CALM1 binding fluorescence, higher = more signal;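 note: score merges spot fluorescence with signal to noise from triplicate slides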
[16] = small-molecule microarray binders of probe aWnt5a, primary screen, biochemical, biotinylated probe, 635/667 nm fluorescence (AID 1113); details: higher = more signal;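 note: score merges 667 nm fluorescence intensity with signal-to-noise per printed feature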
[17] = small-molecule microarray binders of probe aShh, primary screen, biochemical, biotinylated probe, 635/667 nm fluorescence (AID 1114); details: higher = more signal;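 note: probe is biotin-labelled aShh protein from a stem cell growth factor screen; measures binding of labelled protein to compounds printed on the slide; score merges feature fluorescence at 667 nm with signal-to-noise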
[18] = small-molecule microarray binders of probe aNog, primary screen, biochemical, biotinylated probe, 635/667 nm fluorescence (AID 1115); details: higher = more signal;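 note: probe is biotinylated aNog protein used at 0.15 µg/mL for 1 h at 4 C; z-score combines 667 nm fluorescence of each spot with its signal to noise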
[19] = target: Torsin-1A-interacting protein 1 (Homo sapiens) (UniProt Q5JTV8); experiment: LAP1 binders from COS7 cell lysate, primary screen, small-molecule microarray, 635/667 nm fluorescence (AID 1116); details: COS7-hLAP1 lysate binding, 635 nm fluorescence, higher = more signal
[20] = target: Alpha-bungarotoxin (Bungarus multicinctus) (UniProt P60615); experiment: alpha-bungarotoxin binders on microarray, profiling panel, artefact control for SMM control protein annotation, biochemical, small-molecule microarray, Alexa647 label, 635/667 nm fluorescence (AID 1117); details: alpha-BTX-A647 binding fluorescence, higher = more signal
Alpha-bungarotoxin (Bungarus multicinctus), sequence (P60615 whole entry, looked up): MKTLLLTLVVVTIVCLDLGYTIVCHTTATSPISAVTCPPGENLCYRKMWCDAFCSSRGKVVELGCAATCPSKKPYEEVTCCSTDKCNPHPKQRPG

Follistatin-related protein 3 (Homo sapiens), sequence (O95633 whole entry, looked up): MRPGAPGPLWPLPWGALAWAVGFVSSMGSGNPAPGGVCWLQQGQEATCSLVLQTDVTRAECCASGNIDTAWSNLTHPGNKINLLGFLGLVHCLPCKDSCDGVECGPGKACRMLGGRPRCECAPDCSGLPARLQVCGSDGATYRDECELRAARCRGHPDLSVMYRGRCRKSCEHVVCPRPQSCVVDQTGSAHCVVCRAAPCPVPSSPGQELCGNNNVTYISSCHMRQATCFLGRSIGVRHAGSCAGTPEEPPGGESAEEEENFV
Fibroblast growth factor 10 (Homo sapiens), sequence (O15520 whole entry, looked up): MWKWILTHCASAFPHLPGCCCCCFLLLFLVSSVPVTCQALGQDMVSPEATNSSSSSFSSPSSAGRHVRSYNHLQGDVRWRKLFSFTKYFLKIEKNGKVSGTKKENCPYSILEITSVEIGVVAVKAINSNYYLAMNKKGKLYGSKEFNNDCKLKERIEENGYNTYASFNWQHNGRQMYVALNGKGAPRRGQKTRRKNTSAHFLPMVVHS
Torsin-1A-interacting protein 1 (Homo sapiens), sequence (Q5JTV8 whole entry, looked up): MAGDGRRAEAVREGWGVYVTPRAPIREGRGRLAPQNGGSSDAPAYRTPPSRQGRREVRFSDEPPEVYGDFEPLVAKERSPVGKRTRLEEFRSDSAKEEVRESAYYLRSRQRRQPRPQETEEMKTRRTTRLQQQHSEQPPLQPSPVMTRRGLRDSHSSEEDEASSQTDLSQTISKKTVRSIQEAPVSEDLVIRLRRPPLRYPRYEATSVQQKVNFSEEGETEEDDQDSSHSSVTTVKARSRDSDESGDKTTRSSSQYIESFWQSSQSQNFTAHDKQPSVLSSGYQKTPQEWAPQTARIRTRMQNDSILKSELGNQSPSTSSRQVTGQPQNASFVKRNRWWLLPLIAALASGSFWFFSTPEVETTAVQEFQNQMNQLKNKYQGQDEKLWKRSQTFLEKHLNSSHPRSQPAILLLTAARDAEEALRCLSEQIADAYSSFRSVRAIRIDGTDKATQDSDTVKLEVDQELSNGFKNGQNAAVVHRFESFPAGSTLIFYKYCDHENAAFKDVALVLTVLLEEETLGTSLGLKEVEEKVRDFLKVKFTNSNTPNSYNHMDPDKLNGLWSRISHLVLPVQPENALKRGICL
Epidermal growth factor receptor (Homo sapiens), sequence (P00533 whole entry, looked up): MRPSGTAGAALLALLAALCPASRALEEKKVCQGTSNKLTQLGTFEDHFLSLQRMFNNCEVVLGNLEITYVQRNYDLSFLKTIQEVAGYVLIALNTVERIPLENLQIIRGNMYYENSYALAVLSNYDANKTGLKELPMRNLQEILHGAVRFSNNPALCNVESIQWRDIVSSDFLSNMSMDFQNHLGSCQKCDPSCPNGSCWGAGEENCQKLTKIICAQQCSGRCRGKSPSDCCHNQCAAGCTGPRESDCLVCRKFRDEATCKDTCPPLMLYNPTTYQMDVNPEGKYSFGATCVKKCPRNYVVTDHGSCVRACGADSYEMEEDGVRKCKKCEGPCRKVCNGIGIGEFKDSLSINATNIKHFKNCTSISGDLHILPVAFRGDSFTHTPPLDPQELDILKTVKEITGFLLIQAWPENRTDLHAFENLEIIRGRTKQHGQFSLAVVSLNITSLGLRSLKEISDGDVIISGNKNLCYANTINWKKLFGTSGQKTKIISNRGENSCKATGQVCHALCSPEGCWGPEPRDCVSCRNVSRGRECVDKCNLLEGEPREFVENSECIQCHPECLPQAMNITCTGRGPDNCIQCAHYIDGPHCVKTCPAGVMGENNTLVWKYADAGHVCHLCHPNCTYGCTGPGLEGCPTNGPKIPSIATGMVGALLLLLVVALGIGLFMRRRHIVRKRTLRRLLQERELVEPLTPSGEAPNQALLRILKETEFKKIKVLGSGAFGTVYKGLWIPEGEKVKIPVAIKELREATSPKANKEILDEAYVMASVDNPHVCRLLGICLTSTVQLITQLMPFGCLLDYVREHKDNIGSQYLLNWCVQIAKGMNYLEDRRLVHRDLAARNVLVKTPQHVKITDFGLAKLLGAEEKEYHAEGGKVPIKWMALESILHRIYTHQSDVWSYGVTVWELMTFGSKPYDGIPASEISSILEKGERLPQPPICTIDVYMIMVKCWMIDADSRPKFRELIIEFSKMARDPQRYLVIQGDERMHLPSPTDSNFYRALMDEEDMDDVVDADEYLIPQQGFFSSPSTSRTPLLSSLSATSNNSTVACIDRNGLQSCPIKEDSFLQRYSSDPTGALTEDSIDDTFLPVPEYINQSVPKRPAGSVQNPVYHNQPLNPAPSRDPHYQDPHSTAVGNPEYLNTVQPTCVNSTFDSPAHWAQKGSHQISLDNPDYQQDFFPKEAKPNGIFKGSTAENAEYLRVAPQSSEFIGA
Left-right determination factor 2 (Homo sapiens), sequence (O00292 whole entry, looked up): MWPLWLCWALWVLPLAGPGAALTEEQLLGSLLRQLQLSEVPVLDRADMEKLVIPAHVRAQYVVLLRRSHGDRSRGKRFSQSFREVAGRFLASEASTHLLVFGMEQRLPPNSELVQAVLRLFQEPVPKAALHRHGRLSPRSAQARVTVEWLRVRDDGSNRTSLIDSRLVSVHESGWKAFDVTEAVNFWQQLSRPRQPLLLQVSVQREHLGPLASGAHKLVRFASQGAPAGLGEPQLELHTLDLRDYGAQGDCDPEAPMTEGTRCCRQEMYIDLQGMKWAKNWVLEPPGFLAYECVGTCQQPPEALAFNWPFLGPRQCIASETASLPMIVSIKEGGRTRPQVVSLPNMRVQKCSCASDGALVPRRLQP
Dickkopf-related protein 1 (Homo sapiens), sequence (O94907 whole entry, looked up): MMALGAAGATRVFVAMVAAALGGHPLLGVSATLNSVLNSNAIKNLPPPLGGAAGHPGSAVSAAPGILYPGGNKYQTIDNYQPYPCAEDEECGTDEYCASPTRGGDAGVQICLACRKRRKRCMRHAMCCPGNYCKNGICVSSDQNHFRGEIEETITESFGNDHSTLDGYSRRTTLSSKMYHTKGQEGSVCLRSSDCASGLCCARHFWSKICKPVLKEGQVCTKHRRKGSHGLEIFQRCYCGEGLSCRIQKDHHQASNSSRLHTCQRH

Row | Compound | composite z-score [1] | composite z-score [2] | composite z-score [3] | z-score [4] | composite z-score [5] | composite z-score [6] | composite z-score [7] | composite z-score [8] | composite z-score [9] | composite z-score [10] | composite z-score [11] | z-score [12] | composite z-score [13] | composite z-score [14] | composite z-score [15] | composite z-score [16] | composite z-score [17] | composite z-score [18] | composite z-score [19] | composite z-score [20]
1 | COc1c(C)cc(-c2nc(-c3ccccc3)c3c(c2C)CO[Si]3(C(C)C)C(C)C)cc1C | -0.186 | -0.141 | 0.0757 | -0.394 (inactive) | 0.295 | 0.324 | 0.387 | 0.338 | 0.305 | 0.698 | 0.0725 | -0.77 | 0.513 | 0.0032 | 0.154 | -0.0478 | -0.0769 | 0.239 | -0.0032 | -0.0073
2 | COc1cccc(C)c1NC(=O)O[C@H]1[C@H](OC(=O)Nc2ccc3c(c2)OCO3)[C@H](OC(=O)Nc2ccc3c(c2)OCO3)[C@@H](OC)O[C@@H]1CO | 1.28 | -0.0573 | 0.306 | -0.316 (inactive) | 1.39 | 1.34 | 0.169 | 1.01 | 0.487 | 0.69 | 1.47 | -0.466 | 0.262 | 1.6 | -0.406 | 0.122 | 0.715 | 0.351 | 0.305 | 1.57
3 | CN(C)CCCCNC(=O)[C@H]1C[C@H]2C(=O)N[C@@H](CCCCN(C)C)C(=O)N2[C@H]1c1ccc(O)cc1 | 1.12 | -0.265 | -0.508 | -1.73 (inactive) | 0.174 | -0.0777 | 0.821 | 0.592 | 1.16 | -0.0636 | -1.01 | 0.448 | 0.435 | -0.362 | -0.873 | -0.128 | -0.229 | -0.0446 | -0.178 | 0.457
4 | CC(C)(C)OC(=O)CC[C@]1(C(N)=O)N=C(c2ccc(OCCCO)cc2)O[C@H]1c1ccccc1N=[N+]=[N-] | 0.793 | 0.929 | 0.975 | -1.24 (inactive) | 1.5 | -0.0657 | -0.204 | 0.0699 | -0.307 | 1.23 | 0.97 | 0.697 | -0.143 | 1.53 | 1.1 | 0.0371 | 0.232 | 0.886 | 0.791 | 1.43
5 | C=CCC(OC(C)=O)[C@@H]1[C@@H](N(Cc2ccc(-c3ccccc3)cc2)C(=O)Cc2ccc(OC)cc2)c2cc(OCCCO)ccc2N1C(=O)c1ccc2ccccc2c1 (stereo not given in full) | 0.0435 | 0.0361 | -0.002 | -0.147 (inactive) | -0.0566 | -0.0533 | -0.0792 | 0.538 | -0.0863 | 1.17 | 0.242 | -0.856 | 0.215 | 0.106 | 0.335 | -0.122 | -0.153 | -0.57 | 0.748 | 0.284
6 | CC(C)[Si](C#Cc1ccccc1)(O[C@H](c1ccccc1)c1cn(Cc2ccccc2)nn1)C(C)C | 1.56 | 0.191 | -0.386 | -1.97 (inactive) | 0.785 | 1.06 | 0.726 | 1.49 | 1.86 | -0.165 | 0.657 | 0.167 | 0.0441 | -0.49 | -1.67 | -0.169 | -0.138 | -0.138 | 0.567 | 0.579
7 | CN(C)C(=O)[C@]1(CCS(=O)(=O)c2ccccc2)N=C(c2ccc(OCCCO)cc2)O[C@@H]1c1ccccc1CN=[N+]=[N-] | 1.45 | -0.326 | 0.32 | -0.153 (inactive) | 1.26 | 1.24 | -0.126 | 0.425 | -0.142 | 0.869 | 0.924 | -2.39 | -0.0755 | 1.98 | 0.68 | 0.0215 | -0.0891 | 0.463 | 1.48 | 1.71
8 | COC(=O)c1ccc(OC)c(/C=C\CC(OC(=O)c2ccncc2)c2ccccc2)c1 (stereo not given) | -0.475 | -0.367 | -0.43 | -2.07 (inactive) | 0.377 | 0.058 | 1.09 | 0.891 | 0.631 | 1.61 | -0.734 | -1.91 | 0.684 | -1.05 | 0.157 | -0.101 | -0.206 | -0.183 | 0.187 | 2.12
9 | C=CCOC(=O)[C@H]1[C@@H]2C(=O)O[C@@H](c3ccccc3)[C@@H](c3ccccc3)N2[C@@H](c2ccc(OCCOC(=O)[C@@H]3C[C@@H]4C(=O)N[C@@H](Cc5ccccc5)C(=O)N4[C@@H]3c3ccc(O)cc3)cc2)[C@]12C(=O)Nc1ccc(I)cc12 | 1.5 | -0.188 | -0.381 | -0.461 (inactive) | 1.31 | 0.606 | 0.654 | 1.24 | 0.825 | 0.684 | 1.27 | -1.64 | 0.898 | 0.367 | 0.242 | -0.152 | -0.154 | -0.432 | -0.164 | 0.875
10 | C=C[C@H](OC)[C@@H](O)c1ccc(OC)c(O)c1 | 0.352 | -0.464 | 0.37 | 0.772 (inactive) | -0.928 | -1.3 | -1.14 | -1.91 | -1.29 | -1.28 | -1.25 | 0.622 | -1.77 | -1.06 | -0.597 | -0.0981 | -0.0035 | -0.326 | -0.435 | -0.646
11 | CN1C(=O)C2C=CC(C(O)c3ccc([N+](=O)[O-])cc3)N(Nc3ccccc3)C2C1=O (stereo not given) | 1.25 | 0.279 | 0.998 | 0.293 (inactive) | 0.898 | 0.895 | 0.0754 | 1.01 | -0.157 | 0.905 | 1.41 | 0.514 | -0.258 | 2.04 | 0.843 | 0.0968 | 1.01 | 1.53 | 0.0788 | 1.44
12 | COc1ccc(C(=O)Nc2ccc(CN3C(=O)[C@]4(O[C@H](CC(=O)N(CCO)Cc5ccccc5)[C@@H]([Si](C)(C)c5ccc(OC)cc5)[C@@H]4C)c4ccccc43)cc2)cc1 | 1.11 | -0.0522 | -0.338 | -1.88 (inactive) | 1.34 | 0.956 | 0.918 | 1.34 | 1.1 | 0.842 | 1.37 | -3.71 | 0.803 | -0.0162 | -0.46 | 0.0354 | 0.108 | 0.0326 | 0.811 | 0.543
